104 compounds from PubChem BioAssay AID1456 (Vanderbilt High Throughput Screening Facility, 2008) can be followed below.

The structures appear in SMILES notation. Screen size: about 190,000 compounds; about 4,100 (2.2%) were called active. Only a selection was taken, and actives are over-represented in it overall. A number with no mark means an inactive call.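 How the source made its calls: active means thallium flux slope and its plate-corrected score both differing from the plate sample mean at a set confidence after two filtering rounds, in either direction; inactive means the rest.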

The target of the test is Solute carrier family 12 member 5 (Homo sapiens) (UniProt Q9H2X9). The experiment in a line: modulation of human KCC2 ion transport – cell-based, HEK293 KCC2, FluoZin-2 fluorescence, MLSMR, primary screen (AID 1456).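 Further: slope of fluorescence scaled to starting intensity during 10 to 20 s after thallium.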 The conditions noted are these: KCC2 cells, thallium flux FluoZin-2 fluorescence; at 10 µM.
Chain of Solute carrier family 12 member 5 (Homo sapiens) (Q9H2X9 whole entry, looked up): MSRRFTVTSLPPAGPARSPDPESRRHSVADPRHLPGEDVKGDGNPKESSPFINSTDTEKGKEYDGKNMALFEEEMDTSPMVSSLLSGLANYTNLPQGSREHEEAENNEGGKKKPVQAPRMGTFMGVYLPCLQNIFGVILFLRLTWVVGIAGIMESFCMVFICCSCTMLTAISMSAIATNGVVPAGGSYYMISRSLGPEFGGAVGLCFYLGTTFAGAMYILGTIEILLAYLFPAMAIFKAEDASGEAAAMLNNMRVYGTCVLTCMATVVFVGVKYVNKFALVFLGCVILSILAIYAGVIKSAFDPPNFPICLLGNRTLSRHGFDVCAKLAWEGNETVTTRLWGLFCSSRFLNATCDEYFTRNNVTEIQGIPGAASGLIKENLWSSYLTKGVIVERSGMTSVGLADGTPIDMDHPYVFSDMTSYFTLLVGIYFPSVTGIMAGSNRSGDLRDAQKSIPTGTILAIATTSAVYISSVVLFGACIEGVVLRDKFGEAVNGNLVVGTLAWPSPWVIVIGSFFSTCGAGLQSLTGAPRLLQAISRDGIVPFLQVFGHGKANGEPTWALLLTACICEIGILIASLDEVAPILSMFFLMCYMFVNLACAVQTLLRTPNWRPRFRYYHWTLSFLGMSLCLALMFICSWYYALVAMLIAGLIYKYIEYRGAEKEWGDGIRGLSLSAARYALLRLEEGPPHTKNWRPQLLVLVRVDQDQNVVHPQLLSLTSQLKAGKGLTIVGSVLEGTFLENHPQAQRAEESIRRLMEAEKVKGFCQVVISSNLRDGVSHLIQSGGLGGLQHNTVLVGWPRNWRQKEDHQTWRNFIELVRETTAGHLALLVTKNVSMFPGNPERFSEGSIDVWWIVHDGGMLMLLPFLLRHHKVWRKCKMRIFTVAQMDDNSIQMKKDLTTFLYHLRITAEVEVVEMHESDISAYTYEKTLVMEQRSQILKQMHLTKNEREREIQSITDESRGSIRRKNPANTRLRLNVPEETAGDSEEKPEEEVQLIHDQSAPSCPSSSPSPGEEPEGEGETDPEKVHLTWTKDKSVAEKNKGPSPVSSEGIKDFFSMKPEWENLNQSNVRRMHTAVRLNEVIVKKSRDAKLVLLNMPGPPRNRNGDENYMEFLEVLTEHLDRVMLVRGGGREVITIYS
Regarding `COc1cc(/C=C2/C(=O)ON=C2C)ccc1OCc1cccc(F)c1`, the B-score of Tl+ flux slope (higher = more flux/activation; lower = inhibition) is 0.0292. For `Cc1ccccc1-c1nc(CS(=O)(=O)CC(=O)N2CCc3ccccc3C2)c(C)o1`, the B-score of Tl+ flux slope (higher = more flux/activation; lower = inhibition) was -3.98 (active). In the case of `NCCCCCC(=O)N/N=C/c1ccc2nccnc2c1` it was 1.4; in that of `Cc1ccc(S(=O)(=O)N(CC(=O)N2CCc3ccccc3C2)c2cccc(Cl)c2)cc1`, -1.52; in that of `O=C(COc1ccccc1)N1CCc2ccccc2C1`, 0.0757. With `O=C(Nc1ccn(Cc2ccccc2)n1)c1cccc(F)c1` the figure was -4.17 (active); with `Cc1ccc(N=Cc2c(O)cc(C)oc2=O)c(C)c1`, 1.91. Regarding `Cc1cccc(N2CCN(Cc3nc(C4CC4)no3)CC2)n1`, the B-score of Tl+ flux slope (higher = more flux/activation; lower = inhibition) was -0.346. In the case of `CNC(=S)N/N=C/c1ccc(N2CCOCC2)s1`, the B-score of Tl+ flux slope (higher = more flux/activation; lower = inhibition) was 1.59. In the case of `CC(Oc1ccc2ccccc2c1)C(=O)NNC(=S)NC(=O)c1ccco1` (centres undefined) it was 25.4 (active); in that of `O=C(CCCN1C(=O)/C(=C/c2ccccc2)SC1=S)Nc1ccc(O)cc1`, -0.0883. For `Oc1oc(-c2ccccc2Br)nc1/C=N/c1ccccn1`, the B-score of Tl+ flux slope (higher = more flux/activation; lower = inhibition) is 1.39. With `c1ccc(C2c3[nH]c4ccccc4c3CCN2Cc2cccn2-c2cccnc2)nc1` (centres undefined) the figure was -1.15; with `O=S(=O)(Nc1n[nH]c(C(F)(F)F)n1)c1ccccc1`, -2.65; with `COc1cccc(CNC(=O)Cc2csc(Nc3nc(=S)[nH]c4ccccc34)n2)c1`, 16.7 (active). As for `COc1ccc(C2/C=C\CN(CC(C)C)CC(=O)N2Cc2ccc(F)cc2)cc1` (centres undefined), the B-score of Tl+ flux slope (higher = more flux/activation; lower = inhibition) was -1.57. In the case of `O=C(CN(c1cccc(Cl)c1)S(=O)(=O)c1ccccc1)NN=C1CCCC1` it was 3.73 (active).

Regarding `S=C(NCc1cccnc1)Nc1ccc(Cl)cc1Cl`, the B-score of Tl+ flux slope (higher = more flux/activation; lower = inhibition) was 0.543.

As to `CCN(CCNC(=O)C1=C(C)C(=O)OC12CCC(C)CC2)c1ccccc1` (centres undefined), the B-score of Tl+ flux slope (higher = more flux/activation; lower = inhibition) was 0.78. In the case of `C/C(=N/NC(=O)CC(=O)N/N=C(\C)c1ccc([N+](=O)[O-])cc1)c1ccc([N+](=O)[O-])cc1` it was -0.738; in that of `CC(C)Oc1ccc(CCC(=O)NNC(=S)NCc2ccccc2)cc1`, -1.38. In the case of `O=[N+]([O-])c1cccc2ncccc12` it was -1.11; in that of `O=C(Nc1nnc(CCN2CCCCC2)s1)c1cccc(Cl)c1`, 0.116; in that of `O=C(Cc1csc(Nc2nc(=S)[nH]c3ccccc23)n1)NCCCN1CCN(c2cccc(Cl)c2)CC1`, 18.7 (active).

With `Cc1nn(-c2ccccc2)c(=O)c2noc(C)c12`, the B-score of Tl+ flux slope (higher = more flux/activation; lower = inhibition) was -0.0422.

As to `COc1ccc2cc(CCl)c(Cl)nc2c1`, the B-score of Tl+ flux slope (higher = more flux/activation; lower = inhibition) was 0.0416. In the case of `CCc1nnc(NC(=O)c2sc3nc(C)cc(COC)c3c2N)s1` it was 0.922. Consider `COc1ccc(OCC(=O)NNC(=O)c2ccc(-c3ccccc3)cc2)cc1`, for which the B-score of Tl+ flux slope (higher = more flux/activation; lower = inhibition) was -0.294. With `N#Cc1nc(Cc2ccccc2)oc1NCCc1ccccc1` the figure was -4.49 (active). Regarding `COC(=O)c1ccc(S(=O)(=O)N(CCO)Cc2ccccc2)n1C`, the B-score of Tl+ flux slope (higher = more flux/activation; lower = inhibition) was 0.0796. With `Cc1cc(C)nc(Nc2n[nH]c(-c3ccccc3N)n2)n1` the figure was 0.274. As to `O=C(Nc1nncs1)c1ccccc1NS(=O)(=O)c1cccs1`, the B-score of Tl+ flux slope (higher = more flux/activation; lower = inhibition) is -1.71. In the case of `S=C(NNC(=S)NC1CC2CCC1C2)NC1CC2C=CC1C2` (centres undefined) it was 0.801. As for `CCc1ccc2nc3sc(C(=O)Nc4nnc(CC)s4)c(N)c3cc2c1`, the B-score of Tl+ flux slope (higher = more flux/activation; lower = inhibition) was -4.25 (active). With `CC(NC(=S)Nc1ccccc1)C(c1cccs1)N1CCOCC1` (centres undefined) the figure was 0.588. For `C[C@@H](C(=O)N1CCNCC1)n1cc(CCC(=O)O)nn1`, the B-score of Tl+ flux slope (higher = more flux/activation; lower = inhibition) was 1.43. `COC(=O)C1=C(C(=O)OC)C(c2cc([N+](=O)[O-])ccc2O)c2sc(=O)[nH]c2S1` (centres undefined): the B-score of Tl+ flux slope (higher = more flux/activation; lower = inhibition) was -0.169. In the case of `Oc1ccc2ccccc2c1C=Nc1ccccc1` it was -0.244. With `O=C(Nc1ccn(Cc2ccc(F)cc2)n1)c1ccncc1` the figure was -1.12; with `CCC(=O)N1c2ccccc2NC2=C(C(=O)CCC2)C1c1ccco1` (centres undefined), 1.12; with `O=C(c1ccncc1)N1CCN(c2ccc3ccccc3n2)CC1`, -0.588. With `Cc1ccc(C)c(NC(=O)CCC(=O)NNC(=O)c2cccs2)c1` the figure was -1.3; with `CC(OC(=O)c1ccccc1N1C(=O)C2C3CCC(C3)C2C1=O)C(=O)c1ccccc1` (centres undefined), 0.138.

On to `Cc1cc(C)n(-c2nc(SCC(=O)N3CCCC3)c3c4c(sc3n2)CCCC4)n1`, for which the B-score of Tl+ flux slope (higher = more flux/activation; lower = inhibition) is 0.509.

In the case of `Cc1cc(-c2n[nH]c(=S)n2/N=C/c2ccco2)n[nH]1`, the B-score of Tl+ flux slope (higher = more flux/activation; lower = inhibition) is -0.111. With `Nc1nc(NCC2CCCO2)nc(Nc2ccccc2F)c1[N+](=O)[O-]` (centres undefined) the figure was 0.249; with `Cc1cccc(C)c1NC(=O)CSc1nnc(-c2ccccc2)n1Cc1ccc2c(c1)OCO2`, -0.0425; with `COc1ccc(C(=O)NNC(=S)NC(=O)c2ccccc2[N+](=O)[O-])cc1`, 1.61. With `Cc1cccc(C)c1NC1=NC(=S)N(c2ccc(N(C)C)cc2)C1(C)C` the figure was 4.28 (active).

As to `C(=N/Nc1cc(N2CCOCC2)nc(N2CCOCC2)n1)/c1ccccc1`, the B-score of Tl+ flux slope (higher = more flux/activation; lower = inhibition) was -0.154. With `CN(C)S(=O)(=O)c1cccc(C(=O)Nc2cccnc2)c1` the figure was 0.857; with `Cc1cccc(NC(=O)/C(=C\c2ccco2)NC(=O)c2ccccc2)c1`, 0.0694; with `CCC1(C)Cc2c(sc3[nH]c(=S)n(Cc4ccccc4)c(=O)c23)CO1` (centres undefined), 35.8 (active). With `COC(=O)c1ccccc1N=Nc1c(C)[nH][nH]c1=O` the figure was 0.855; with `N#Cc1nc(COc2ccc(-c3ccccc3)cc2)oc1NCc1cccnc1`, -4.77 (active); with `COc1ccc(CC2(CO)CCN(Cc3cnn(C)c3)CC2)cc1`, 0.00537. For `Cn1nc(C(F)(F)F)c(-c2ccc(F)cc2)c1NC(=O)CSCC(=O)O`, the B-score of Tl+ flux slope (higher = more flux/activation; lower = inhibition) is 0.439. With `CC(C)N1CCC(=NNc2ccc([N+](=O)[O-])cc2S(=O)(=O)N2CCOCC2)CC1` the figure was 0.0282. With `Cc1cccc(N=Nc2c(C)[nH]n(-c3ccccc3)c2=O)c1` the figure was 0.0317; with `COc1ccccc1N1CCN(C(=O)CSc2ncnc3c2cnn3-c2ccc(C)c(C)c2)CC1`, 5.99 (active); with `Cc1ccc(Cc2nc(-c3cccc(C)c3)no2)cc1`, -0.589. In the case of `Cc1ccc(/C=N/NC(=S)Nc2cccc(S(=O)(=O)N(C)C)c2)o1` it was 11.8 (active); in that of `Cc1ccc(-c2cc(C(=O)N3CCc4ccccc4C3)no2)cc1`, 0.312; in that of `CC1(C)CCSC(/C=C/c2ccccc2)=N1`, -1.21. With `CC(CO)(CO)NC(=O)c1ccc(=O)[nH]n1`, the B-score of Tl+ flux slope (higher = more flux/activation; lower = inhibition) is -0.424. In the case of `COc1ccc(-c2nc(CS(=O)CC(=O)NCc3ccccn3)c(C)o2)cc1` (centres undefined) it was 1.46; in that of `Cc1cc(=O)[nH]c(SCC(N)=O)c1C#N`, 0.485; in that of `CCOC(=O)C1CCN(C(=O)Nc2ccc(C)c(Cl)c2)CC1`, 0.0935. With `Cc1ccccc1Nc1nnc(SCC(=O)c2cc3ccccc3o2)s1` the figure was -2.32; with `O=C(CSc1ccc(-c2ccco2)nn1)NCc1ccc2c(c1)OCO2`, -0.85; with `COc1ccc(C)cc1S(=O)(=O)Nc1cccc(Cl)c1Cl`, 2.43 (active). With `Cc1ccc(Nc2nnc(SCC(=O)c3cc4ccccc4o3)s2)cc1C` the figure was -8.65 (active); with `O=C1CSC(=S)N1/N=C/c1ccc(O)c([N+](=O)[O-])c1`, 0.571.

As to `COc1cc2c(cc1OC)C(/C=C/c1ccco1)=NCC2`, the B-score of Tl+ flux slope (higher = more flux/activation; lower = inhibition) was -1.64. With `COc1cccc(CNC(=O)c2n[nH]c3ccccc23)c1` the figure was -0.482; with `Cc1nnc(SC(C(=O)Nc2cc(Cl)cc(Cl)c2)c2ccccc2)[nH]c1=O` (centres undefined), -4.12 (active). Consider `CNC(=O)c1cc2c(ccc3ccccc32)oc1=N`, for which the B-score of Tl+ flux slope (higher = more flux/activation; lower = inhibition) was -0.785. With `C#CCNc1ccc(C(=O)OCC)cc1` the figure was 0.0911. In the case of `COCCCn1c(-c2cccs2)nc2nc3ccccc3nc21`, the B-score of Tl+ flux slope (higher = more flux/activation; lower = inhibition) was 0.0602. With `NS(=O)(=O)c1ccc(NC(=S)Nc2ccc(Br)c(Cl)c2)cc1` the figure was 0.559. With `COc1cc(SC#N)ccc1N=Cc1c(C)[nH]n(-c2ccc(C)cc2)c1=O` the figure was 0.0406. In the case of `C/C(=N\NC(=O)C(N)=O)c1ccc2c(c1)OCCO2` it was 0.474; in that of `Cc1ccc(N=Nc2c(C)[nH]n(-c3ccccc3)c2=O)cc1`, 3.14.

As to `CC(C)OP(=O)(OC(C)C)C(Nc1ccccc1)c1cccc([N+](=O)[O-])c1` (centres undefined), the B-score of Tl+ flux slope (higher = more flux/activation; lower = inhibition) is -1.5.

Take `CCCC(=O)N1c2ccccc2NC2=C(C(=O)CCC2)C1c1ccc(F)cc1` (centres undefined): the B-score of Tl+ flux slope (higher = more flux/activation; lower = inhibition) is 2.84 (active). With `O=C(NCc1cccnc1)Nc1ccccc1F` the figure was 0.189; with `Cc1ccc(S(=O)(=O)/N=C(/NC(=S)Nc2c(C)n(C)n(-c3ccccc3)c2=O)c2ccccc2)cc1`, -0.219; with `CC1=CC(C)(C)NC(=S)N1NC(=O)c1ccccc1Cl`, 1.28.

For the compound `CCNC(=S)N1CCN(CCN=CC2=C(O)CC(C)(C)CC2=O)CC1`, the B-score of Tl+ flux slope (higher = more flux/activation; lower = inhibition) was -0.763. `CN1CCN(c2ncc3c(n2)CC(c2ccccc2F)CC3=O)CC1` (centres undefined): the B-score of Tl+ flux slope (higher = more flux/activation; lower = inhibition) was -1.12. With `Cc1cccc(CSc2nc3c(c(=O)n2C)SCC3)c1` the figure was -0.478. With `CC(C)Cc1nnc(NC(=O)CCC(=O)Nc2ccc3cn[nH]c3c2)s1` the figure was 0.683; with `O=C(NCc1ccccc1)c1ccc(S(=O)(=O)Nc2cccc(C(F)(F)F)c2)cc1`, -1.11; with `S=C(NCc1ccc(Cl)cc1)NC1CCCCC1`, -1.07. For `Cn1nccc1NS(=O)(=O)c1ccc(F)cc1`, the B-score of Tl+ flux slope (higher = more flux/activation; lower = inhibition) was 0.158. With `C/C(CC(=O)NC(C)c1ccccc1)=N\NC(N)=S` (centres undefined) the figure was -0.13; with `S=c1[nH]nc(NCCc2ccccc2)s1`, -1.55; with `O=C(NNC(=S)NC(=O)c1cn(-c2ccccc2)nc1-c1ccccc1)c1ccncc1`, 8.65 (active). In the case of `Cn1c(CC2Sc3ccccc3NC2=O)nnc1SCC(=O)c1ccc(Cl)cc1` (centres undefined) it was -2.19. With `CC(=O)Nc1nc2ccccc2n1Cc1ccc(C)cc1` the figure was 0.76; with `CC(=O)N1CCC(N(C(=O)Nc2ccc(Cl)cc2)C(C)C)CC1`, 0.402; with `Cc1sc2ncnc(Sc3nc4ccccc4s3)c2c1C`, 2.96 (active). For `O=C(Nc1ccc2ccccc2c1)/C(=C\c1ccc2c(c1)OCO2)NC(=O)c1ccco1`, the B-score of Tl+ flux slope (higher = more flux/activation; lower = inhibition) was 0.0996. In the case of `NC(=O)NC(=O)CSc1nc2cc([N+](=O)[O-])ccc2n1-c1cccc(C(F)(F)F)c1` it was 6.95 (active).
